Measurements: PubChem BioAssay (NCATS)
Results filed as inconclusive are left out. Some structures have more than one record in an assay (separate samples or runs), and their calls can disagree. Active and inactive are the calls of the source. Unless noted, calls come from the whole dose curve; as a rule, active = well fitted curve in the direction sought with a large enough effect; inconclusive = small, poorly fitted or top-dose-only effect, or another doubt; inactive = no such curve, though single readings can be large; an effect the other way counts as inactive or inconclusive.

What was measured:
[1] = Cell Viability - LYMP2-001 (AID 921); note: potency is the fitted concentration of half-maximal effect; nearly all actives have a fitted effect of over 70% in size
In short: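 Cellular ATP loss read by luciferase luminescence after 24 h compound exposure at 37 C in complete medium. LYMP2-001 lymphoblastoid cells, 2500/well; qHTS concentration-response data fitted with Hill equation for AC50.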

[2] = Cell Viability - LYMP2-009 (AID 968); note: potency is the fitted concentration of half-maximal effect; nearly all actives have a fitted effect of over 55% in size
[3] = Cell Viability - LYMP2-011 (AID 969); note: potency is the fitted concentration of half-maximal effect; nearly all actives have a fitted effect of over 60% in size
In short: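 Luminescent ATP read-out (CellTiter-Glo, 30 min RT) after 24 hr compound exposure at 37 C in human lymphoblastoid cells, 2500 cells/well. Decreasing ATP indicates cytotoxicity; AC50 from standard Hill fit.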

[4] = Cell Viability - LYMP2-013 (AID 970); note: potency is the fitted concentration of half-maximal effect; nearly all actives have a fitted effect of over 55% in size
In short: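 CellTiter-Glo luminescence (cellular ATP) read after 30 min at RT. Cells: human lymphoblastoid line, 2500/well, 24 hr compound exposure at 37 C. Tetraoctylammonium bromide positive control; AC50 via standard Hill fit of qHTS titrations.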

[5] = Cell Viability - LYMP2-015 (AID 971); note: potency is the fitted concentration of half-maximal effect; nearly all actives have a fitted effect of over 55% in size
In short: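 qHTS cytotoxicity: 2500 cells/well, 5 hr 37 C, compound 24 hr 37 C, CellTiter-Glo 30 min RT, luminescence. Loss of ATP = toxicity; AC50 via standard Hill fit.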

[6] = Cell Viability - LYMP2-017 (AID 972); note: potency is the fitted concentration of half-maximal effect; nearly all actives have a fitted effect of over 55% in size
In short: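 Luminescent ATP read-out (CellTiter-Glo, 30 min RT) reports viable cell number. Cells: human lymphoblastoid line, 2500 per well, 5 hr preincubation, 24 hr compound exposure at 37 C. AC50 is derived from qHTS concentration-response data using the standard Hill model.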

[7] = Cell Viability - LYMP2-019 (AID 973)
In short: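 qHTS, 1536-well; 2500 cells/well; 5 hr pre-incubation, 24 hr compound exposure, 37 C; CellTiter-Glo added, 30 min RT; luminescence read; AC50 via standard Hill equation.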

[8] = Cell Viability - LYMP2-021 (AID 974)
In short: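 ATP luminescence (CellTiter-Glo, 30 min RT) after 24 h compound exposure at 37 C; 2500 human lymphoblastoid cells/well, 5 h settle beforehand. Cytotoxicity = concentration-dependent ATP drop, AC50 by Hill fit.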

[9] = Cell Viability - LYMP2-023 (AID 975)
In short: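 CellTiter-Glo luminescence after 30 min at room temperature; decrease in intracellular ATP reflects toxicity. Cells: human lymphoblastoid line, 2500/well, 24 hr compound exposure at 37 C. AC50 fitted to standard Hill equation from concentration-response.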

[10] = Cell Viability - LYMP2-025 (AID 976); note: potency is the fitted concentration of half-maximal effect
In short: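 CellTiter-Glo luminescence (cellular ATP) after 24 h compound exposure at 37 C; LYMP2-025 human lymphoblastoid cells, 2500/well, complete medium. Tetraoctylammonium bromide positive control. AC50 by Hill equation fit of qHTS concentration-response.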

[11] = Cell Viability - LYMP2-002 (AID 977); note: potency is the fitted concentration of half-maximal effect
In short: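 Human lymphoblastoid cells, 2500/well, complete medium; 5 h 37 C settle; compound 24 h 37 C; CellTiter-Glo, 30 min RT; luminescence. Decrease in ATP = cytotoxicity; AC50 via Hill equation.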

[12] = Cell Viability - LYMP2-006 (AID 978); note: potency is the fitted concentration of half-maximal effect; nearly all actives have a fitted effect of over 60% in size
In short: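 Potency values are Hill-fit AC50s for decreases in intracellular ATP (CellTiter-Glo luminescence). LYMP2-006 lymphoblastoid cells, 2500 per well, were exposed to compound in complete culture medium for 24 hr at 37 C.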

[13] = Cell Viability - LYMP2-007 (AID 979);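 note: potency is the fitted concentration of half-maximal effect; cells exposed to compound for 24 h before reading; nearly all actives have a fitted effect of over 60% in size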
In short: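 qHTS cytotoxicity: 2500 cells/well, 5 hr 37 C settle, compound 24 hr 37 C, CellTiter-Glo 30 min RT, luminescence. Decrease in ATP = toxicity. AC50 by standard Hill equation; tetraoctylammonium bromide positive control.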

[14] = Cell Viability - LYMP2-008 (AID 980); note: potency is the fitted concentration of half-maximal effect; nearly all actives have a fitted effect of over 60% in size
In short: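 Luminescent ATP read-out (CellTiter-Glo, 30 min RT) after 24 hr compound exposure at 37 C of human lymphoblastoid cells in complete medium. Decrease in ATP taken as cytotoxicity; AC50 derived by standard Hill fit of qHTS concentration-response data.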

[15] = Cell Viability - LYMP2-010 (AID 981)
In short: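 qHTS cytotoxicity, 1536-well: 2500 cells/well, 5 hr settle, 24 hr compound at 37 C, CellTiter-Glo 30 min RT, luminescence read. Decrease in ATP = toxicity; AC50 via standard Hill equation. Positive control tetraoctylammonium bromide.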

[16] = Cell Viability - LYMP2-012 (AID 982)
[17] = Cell Viability - LYMP2-016 (AID 984)
In short: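 Cytotoxicity was scored by luminescent ATP content (CellTiter-Glo) after 24 h compound exposure at 37 C of a human lymphoblastoid line at 2500 cells/well. Concentration-response data were fitted to the Hill equation for AC50.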

[18] = Cell Viability - LYMP2-018 (AID 985); note: potency is the fitted concentration of half-maximal effect; nearly all actives have a fitted effect of over 50% in size
In short: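 2500 cells/well; 5 hr 37 C; cmpd 24 hr 37 C, complete medium; CellTiter-Glo 30 min RT; luminescence. Tetraoctylammonium bromide positive control. AC50 via Hill fit.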

[19] = Cell Viability - LYMP2-020 (AID 986)
In short: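 qHTS, 2500 cells/well; 5 hr then 24 hr compound exposure, 37 C; CellTiter-Glo luminescence after 30 min RT; ATP decrease taken as cytotoxicity; AC50 via Hill equation; tetraoctylammonium bromide positive control.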

[20] = Cell Viability - LYMP2-022 (AID 987)
In short: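 Luminescent ATP read-out (CellTiter-Glo, 30 min, RT) after 24 hr, 37 C compound exposure of 2500 human lymphoblastoid cells/well in complete medium. Cytotoxicity taken as concentration-dependent ATP loss; AC50 from standard Hill equation.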

[21] = Cell Viability - LYMP2-024 (AID 988)
In short: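 ATP-based luminescence (CellTiter-Glo, 30 min RT) after 24 h compound exposure at 37 C of 2500 lymphoblastoid cells/well; decrease in ATP taken as cytotoxicity. qHTS concentration-response fitted to standard Hill equation for AC50.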

[22] = Cell Viability - LYMP2-026 (AID 989); note: potency is the fitted concentration of half-maximal effect; nearly all actives have a fitted effect of over 50% in size
In short: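 qHTS cytotoxicity: 2500 cells/well, 5 hr 37 C, compound 24 hr 37 C, CellTiter-Glo 30 min RT, luminescence. Tetraoctylammonium bromide positive control. AC50 via standard Hill fit.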

[23] = target: Glucocorticoid receptor (Homo sapiens) (UniProt P04150); assay: qHTS assay for small molecule antagonists of glucocorticoid receptor signaling (AID 588533; active = well fitted inhibition curve with a large enough effect in the signal ratio, with a control signal flat, not every such curve was filed as active; the % refers to the signal ratio;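 note: cells stimulated with 2 nM dexamethasone as agonist; % is set by controls: 0 for no effect and ±100 for the full control effect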)
Chain of Glucocorticoid receptor (Homo sapiens) (P04150 whole entry, looked up): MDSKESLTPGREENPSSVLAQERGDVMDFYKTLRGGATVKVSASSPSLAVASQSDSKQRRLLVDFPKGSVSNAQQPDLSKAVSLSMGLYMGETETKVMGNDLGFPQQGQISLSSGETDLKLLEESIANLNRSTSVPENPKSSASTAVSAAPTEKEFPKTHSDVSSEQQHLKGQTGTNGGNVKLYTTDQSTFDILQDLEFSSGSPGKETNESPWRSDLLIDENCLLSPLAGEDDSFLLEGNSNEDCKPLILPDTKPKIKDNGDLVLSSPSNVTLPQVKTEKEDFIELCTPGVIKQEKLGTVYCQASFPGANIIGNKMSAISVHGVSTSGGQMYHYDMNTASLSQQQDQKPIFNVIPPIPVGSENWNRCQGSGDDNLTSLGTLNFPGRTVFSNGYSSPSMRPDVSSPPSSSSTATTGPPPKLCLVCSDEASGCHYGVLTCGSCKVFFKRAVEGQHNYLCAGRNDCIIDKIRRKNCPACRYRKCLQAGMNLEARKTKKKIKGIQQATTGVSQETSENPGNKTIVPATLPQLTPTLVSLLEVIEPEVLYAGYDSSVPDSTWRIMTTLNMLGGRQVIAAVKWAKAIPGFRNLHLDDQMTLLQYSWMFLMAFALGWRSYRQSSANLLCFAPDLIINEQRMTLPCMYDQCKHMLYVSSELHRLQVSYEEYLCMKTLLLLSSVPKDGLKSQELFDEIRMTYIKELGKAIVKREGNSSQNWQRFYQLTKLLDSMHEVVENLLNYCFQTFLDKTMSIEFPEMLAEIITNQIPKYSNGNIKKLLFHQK
In short: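 Antagonist-mode qHTS: compound titrations added to GRE-bla HeLa cells, then dexamethasone 2 nM final; 18 h, 37 C. CCF4 FRET fluorescence normalized to dexamethasone and DMSO; IC50 from Hill fit.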

[24] = target: Peroxisome proliferator-activated receptor delta (Homo sapiens) (UniProt Q03181); assay: qHTS assay for small molecule agonists of peroxisome proliferator-activated receptor delta signaling (AID 588534; calls by dose curve;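 note: 0% = DMSO basal wells and 100% = positive control agonist at 10 µM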)
Chain of Peroxisome proliferator-activated receptor delta (Homo sapiens) (Q03181 whole entry, looked up): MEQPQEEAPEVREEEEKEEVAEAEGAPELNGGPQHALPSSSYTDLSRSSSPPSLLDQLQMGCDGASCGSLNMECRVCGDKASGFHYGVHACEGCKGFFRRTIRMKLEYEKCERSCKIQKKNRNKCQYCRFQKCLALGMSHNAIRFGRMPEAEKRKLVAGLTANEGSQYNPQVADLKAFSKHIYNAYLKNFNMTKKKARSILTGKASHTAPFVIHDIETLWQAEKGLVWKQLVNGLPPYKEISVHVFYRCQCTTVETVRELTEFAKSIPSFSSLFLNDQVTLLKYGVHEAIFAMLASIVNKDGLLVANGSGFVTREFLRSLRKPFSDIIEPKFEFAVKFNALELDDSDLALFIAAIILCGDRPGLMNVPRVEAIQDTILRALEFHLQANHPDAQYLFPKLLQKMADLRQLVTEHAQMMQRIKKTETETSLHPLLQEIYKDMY
In short: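 Titration series tested in agonist mode on beta-lactamase reporter cells; 18 hrs at 37 C after a 5 hr pre-incubation. Readout: CCF4 fluorescence, 2 hrs RT. Hill equation gives EC50 and maximal response.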

[25] = target: Voltage-gated inwardly rectifying potassium channel KCNH2 (Homo sapiens) (UniProt Q12809); assay: qHTS Assay for Small Molecule Inhibitors of the Human hERG Channel Activity (AID 588834);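 note: potency is the fitted concentration of half-maximal effect; lower thallium flux fluorescence means stronger hERG block; nearly all actives have a fitted effect of over 50% in size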
Chain of Voltage-gated inwardly rectifying potassium channel KCNH2 (Homo sapiens) (Q12809 whole entry, looked up): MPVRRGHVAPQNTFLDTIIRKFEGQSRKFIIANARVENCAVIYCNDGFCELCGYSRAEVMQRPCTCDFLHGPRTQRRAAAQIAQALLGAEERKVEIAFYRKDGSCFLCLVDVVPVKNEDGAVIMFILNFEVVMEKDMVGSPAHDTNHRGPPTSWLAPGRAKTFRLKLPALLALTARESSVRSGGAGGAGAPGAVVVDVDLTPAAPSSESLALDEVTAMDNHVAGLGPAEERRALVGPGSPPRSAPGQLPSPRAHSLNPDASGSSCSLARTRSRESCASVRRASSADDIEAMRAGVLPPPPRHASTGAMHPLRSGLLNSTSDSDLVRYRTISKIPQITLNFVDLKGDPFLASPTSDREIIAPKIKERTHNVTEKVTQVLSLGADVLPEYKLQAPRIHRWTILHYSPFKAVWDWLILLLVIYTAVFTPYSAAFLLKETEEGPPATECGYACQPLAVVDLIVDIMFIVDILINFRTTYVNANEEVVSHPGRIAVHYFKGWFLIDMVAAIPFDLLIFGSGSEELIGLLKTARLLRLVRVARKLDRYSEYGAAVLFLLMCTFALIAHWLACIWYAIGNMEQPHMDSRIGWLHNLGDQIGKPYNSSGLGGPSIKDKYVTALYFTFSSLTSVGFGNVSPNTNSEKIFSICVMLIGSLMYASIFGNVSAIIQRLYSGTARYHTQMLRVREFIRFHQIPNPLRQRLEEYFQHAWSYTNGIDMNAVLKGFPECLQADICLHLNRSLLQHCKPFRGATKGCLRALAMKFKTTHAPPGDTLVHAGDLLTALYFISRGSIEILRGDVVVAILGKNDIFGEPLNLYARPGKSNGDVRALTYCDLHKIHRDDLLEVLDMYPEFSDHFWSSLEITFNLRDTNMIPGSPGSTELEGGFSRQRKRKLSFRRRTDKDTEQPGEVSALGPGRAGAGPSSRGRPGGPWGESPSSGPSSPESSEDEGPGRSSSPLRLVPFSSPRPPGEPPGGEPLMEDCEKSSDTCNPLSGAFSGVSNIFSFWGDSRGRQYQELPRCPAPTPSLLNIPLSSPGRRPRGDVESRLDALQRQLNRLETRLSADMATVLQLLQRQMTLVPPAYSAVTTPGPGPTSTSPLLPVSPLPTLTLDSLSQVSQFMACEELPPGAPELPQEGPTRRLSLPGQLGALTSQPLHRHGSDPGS
In short: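 hERG block measured as reduced thallium-dye (FluxOR) fluorescence after stimulation buffer addition, read over 2 min. Cells were hERG-BacMam-transduced U2OS exposed to compound ~10 min […]; concentration-response fitted with Hill equation for AC50.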

[26] = qHTS assay for small molecule agonists of the antioxidant response element (ARE) signaling pathway (AID 651741; active = well fitted activation curve with a large enough effect in the signal ratio; the % refers to the signal ratio; note: % of control where 0% means no effect)
In short: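 HepG2 ARE-bla reporter cells, 2,000/well; 5 h settle at 37 C/5% CO2; compound pin transfer (23 nL, DMSO); 16 h at 37 C; LiveBLAzer B/G FRET substrate, 2 h RT; fluorescence intensity read.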

[27] = qHTS assay for small molecule activators of the p53 signaling pathway (AID 651743; active = well fitted activation curve with a large enough effect in the signal ratio, not every such curve was filed as active; the % refers to the signal ratio; note: series mostly up to about 92 µM; % of control where 0% means no effect); settings: HCT-116 p53RE-bla, beta-lactamase FRET ratio, 16 h; activation: hits give high values
In short: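 Reporter: beta-lactamase driven by p53 response elements, stably integrated in HCT-116 cells. Cells seeded at 4,000/well, 5 h preincubation, compound (DMSO) 16 h at 37 C; B/G FRET substrate 2 h RT; fluorescence intensity read.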

[28] = qHTS assay to identify small molecules that stimulate interleukin-8 (IL-8) secretion (AID 651758; active = well fitted activation curve with a large enough effect in the signal ratio; the % refers to the signal ratio; note: potency is the fitted concentration of half-maximal effect)
In short: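 Compounds are added to THP-1 cells (2000 per well) and left 16 hrs at 37 C. A labeled anti-IL-8 antibody pair is then added, and IL-8 secretion is measured by time-resolved FRET after 1-3 hrs at room temperature.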

[29] = target: Nuclear receptor ROR-gamma (Homo sapiens) (UniProt P51449); assay: qHTS assay for small molecule antagonists of the retinoid-related orphan receptor gamma (ROR-gamma) signaling pathway (AID 651802)
Chain of Nuclear receptor ROR-gamma (Homo sapiens) (P51449 whole entry, looked up): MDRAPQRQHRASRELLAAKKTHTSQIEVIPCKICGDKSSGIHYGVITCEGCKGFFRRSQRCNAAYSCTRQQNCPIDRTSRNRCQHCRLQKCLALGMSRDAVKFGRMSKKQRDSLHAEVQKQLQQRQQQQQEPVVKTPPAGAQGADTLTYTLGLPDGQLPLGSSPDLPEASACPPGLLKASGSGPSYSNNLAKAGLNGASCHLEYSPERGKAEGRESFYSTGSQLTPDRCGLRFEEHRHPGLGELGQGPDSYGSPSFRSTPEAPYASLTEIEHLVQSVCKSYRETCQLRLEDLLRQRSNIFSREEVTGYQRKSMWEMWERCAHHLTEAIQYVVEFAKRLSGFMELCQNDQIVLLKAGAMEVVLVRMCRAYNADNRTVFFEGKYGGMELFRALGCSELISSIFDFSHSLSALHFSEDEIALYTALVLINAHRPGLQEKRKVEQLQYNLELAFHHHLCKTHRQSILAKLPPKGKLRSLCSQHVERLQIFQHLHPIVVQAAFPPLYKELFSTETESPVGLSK
In short: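 Luciferase read-out: ONE-Glo luminescence after 30 min at room temperature, following 16hr doxycycline induction at 37C, 5% CO2 of CHO cells with TET-inducible ROR and RORE-LUC reporter; decreased luminescence = reduced reporter activity.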

[30] = qHTS assay for small molecule antagonists of the retinoid-related orphan receptor gamma (ROR-gamma) signaling pathway - cell viability counter screen (AID 720652; active = well fitted curve in the direction sought with a large enough effect in the repeat runs; an effect the other way counts as inactive or inconclusive;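 note: potency is the fitted concentration of half-maximal effect; compound exposure lasted 16 hr before ATP read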)
In short: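 CHO RORE-LUC/TET-ROR line, 1,000 cells/well, 37 C 5% CO2 5 hr; cpd or DMSO + doxycycline induction, 16 hr. CellTiter-Glo, 30 min RT, luminescence = ATP content.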

[31] = qHTS assay for small molecule agonists of the antioxidant response element (ARE) signaling pathway measured by Nrf2-dependant transcriptional activity - cell viability counter screen (AID 720653; active = well fitted curve in the direction sought with a large enough effect in the repeat runs; an effect the other way counts as inactive or inconclusive; note: potency is the fitted concentration of half-maximal effect; for max response: % is set by controls: 0 for no effect and ±100 for the full control effect); settings: ARE-bla HepG2 viability, CellTiter-Glo ATP luminescence, 16 h; max response: hits give low values
In short: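 ARE-bla HepG2 cells treated with compounds for 16 h at 37C; this counter screen measures viability as intracellular ATP by CellTiter-Glo luminescence after 30 min at room temperature.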

ClC1=C(Cl)C(Cl)(Cl)C(Cl)=C1Cl
inactive: Potency [23] | outcome [24] | Potency [26] | activation [27] 12.3% | max response [31] -1.05%
active: Potency [1] 5.01 µM | Potency [2] 7.94 µM | Potency [3] 6.31 µM | Potency [4] 6.31 µM | Potency [5] 3.98 µM | Potency [6] 6.31 µM | Potency [7] 6.31 µM | Potency [8] 6.31 µM | Potency [9] 5.01 µM | Potency [10] 10 µM | Potency [11] 6.31 µM | Potency [12] 7.94 µM | Potency [13] 3.16 µM | Potency [14] 3.16 µM | Potency [15] 5.01 µM | Potency [16] 6.31 µM | Potency [17] 6.31 µM | Potency [18] 7.94 µM | Potency [19] 7.94 µM | Potency [20] 6.31 µM | Potency [21] 3.16 µM | Potency [22] 10 µM | Potency [25] 22.4 µM | Potency [28] 29.8 µM | Potency [29] 13.3 µM | Potency [30] 11.9 µM | Potency [31] 35.5 µM
